The structures appear in SMILES notation.

In the first assay the target is Neurogenic locus notch homolog protein 3 (Homo sapiens) (UniProt Q9UM47). As to the kind of experiment: small molecules binding NOTCH3 protein – biochemical, 635/667 nm fluorescence, primary screen (AID 1096). The conditions noted are these: small-molecule microarray, 635 nm fluorescence, higher = more signal.
Chain of Neurogenic locus notch homolog protein 3 (Homo sapiens) (Q9UM47 whole entry, looked up): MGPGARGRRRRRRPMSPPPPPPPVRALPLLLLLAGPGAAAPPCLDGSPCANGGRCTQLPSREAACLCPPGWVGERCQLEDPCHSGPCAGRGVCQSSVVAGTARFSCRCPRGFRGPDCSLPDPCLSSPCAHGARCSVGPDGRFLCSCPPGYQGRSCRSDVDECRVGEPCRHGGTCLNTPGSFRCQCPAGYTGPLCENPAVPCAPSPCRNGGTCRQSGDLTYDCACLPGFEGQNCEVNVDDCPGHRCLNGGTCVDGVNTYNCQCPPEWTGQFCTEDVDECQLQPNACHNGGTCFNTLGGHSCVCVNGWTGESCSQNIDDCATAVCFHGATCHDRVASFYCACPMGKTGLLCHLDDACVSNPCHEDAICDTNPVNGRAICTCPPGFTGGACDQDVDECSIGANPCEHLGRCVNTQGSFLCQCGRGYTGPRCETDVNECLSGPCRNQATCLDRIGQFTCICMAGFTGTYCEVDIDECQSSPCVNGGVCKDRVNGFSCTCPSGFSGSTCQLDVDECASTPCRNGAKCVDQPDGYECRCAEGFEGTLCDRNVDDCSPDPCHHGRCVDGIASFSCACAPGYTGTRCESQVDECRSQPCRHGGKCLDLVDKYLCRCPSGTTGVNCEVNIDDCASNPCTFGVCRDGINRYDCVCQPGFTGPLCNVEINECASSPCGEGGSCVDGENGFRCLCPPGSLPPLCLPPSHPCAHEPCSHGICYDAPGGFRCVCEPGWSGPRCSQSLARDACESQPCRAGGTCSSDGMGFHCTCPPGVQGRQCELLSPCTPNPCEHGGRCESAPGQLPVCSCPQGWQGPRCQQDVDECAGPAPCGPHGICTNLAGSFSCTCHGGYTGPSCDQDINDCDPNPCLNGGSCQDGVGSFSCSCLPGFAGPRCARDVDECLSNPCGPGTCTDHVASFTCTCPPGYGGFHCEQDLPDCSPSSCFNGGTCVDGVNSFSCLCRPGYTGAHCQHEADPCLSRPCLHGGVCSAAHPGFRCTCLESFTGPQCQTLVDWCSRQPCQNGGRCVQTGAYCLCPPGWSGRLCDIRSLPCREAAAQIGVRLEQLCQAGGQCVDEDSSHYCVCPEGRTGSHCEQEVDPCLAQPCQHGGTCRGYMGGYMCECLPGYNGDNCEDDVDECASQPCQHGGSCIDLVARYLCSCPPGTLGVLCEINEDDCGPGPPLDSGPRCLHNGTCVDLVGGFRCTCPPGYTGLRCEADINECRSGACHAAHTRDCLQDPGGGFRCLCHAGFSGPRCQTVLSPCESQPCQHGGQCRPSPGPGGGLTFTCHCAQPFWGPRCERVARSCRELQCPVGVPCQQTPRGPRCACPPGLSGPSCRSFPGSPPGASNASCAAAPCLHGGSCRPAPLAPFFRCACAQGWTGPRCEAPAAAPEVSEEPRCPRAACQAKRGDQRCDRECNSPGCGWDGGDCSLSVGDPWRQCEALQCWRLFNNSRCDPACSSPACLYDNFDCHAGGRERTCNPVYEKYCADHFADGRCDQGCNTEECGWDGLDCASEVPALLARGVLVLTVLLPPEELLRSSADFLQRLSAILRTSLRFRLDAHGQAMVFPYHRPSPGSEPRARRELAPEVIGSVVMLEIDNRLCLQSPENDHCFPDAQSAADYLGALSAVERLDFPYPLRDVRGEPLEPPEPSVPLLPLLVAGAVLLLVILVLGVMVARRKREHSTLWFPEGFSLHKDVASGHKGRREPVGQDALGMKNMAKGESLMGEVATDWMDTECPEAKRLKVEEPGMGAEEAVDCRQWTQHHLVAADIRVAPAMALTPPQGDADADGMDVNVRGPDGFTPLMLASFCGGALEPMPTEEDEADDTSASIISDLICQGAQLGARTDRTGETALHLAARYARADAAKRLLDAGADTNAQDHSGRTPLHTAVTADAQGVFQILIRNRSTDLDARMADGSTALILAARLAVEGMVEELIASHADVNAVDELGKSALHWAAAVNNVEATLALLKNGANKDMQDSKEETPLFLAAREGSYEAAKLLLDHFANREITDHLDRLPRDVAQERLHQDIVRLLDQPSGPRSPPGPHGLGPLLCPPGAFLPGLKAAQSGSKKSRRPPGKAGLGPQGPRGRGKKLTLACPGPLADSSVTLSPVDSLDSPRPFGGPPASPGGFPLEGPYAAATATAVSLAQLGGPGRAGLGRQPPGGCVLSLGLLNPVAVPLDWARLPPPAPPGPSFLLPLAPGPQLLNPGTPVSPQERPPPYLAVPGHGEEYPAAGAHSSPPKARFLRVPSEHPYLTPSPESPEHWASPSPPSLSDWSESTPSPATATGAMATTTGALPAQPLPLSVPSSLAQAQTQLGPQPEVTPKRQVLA
`CN(C)C(=O)[C@@]1(Cc2ccccc2N=[N+]=[N-])N=C(c2ccc(OCCCO)cc2)O[C@H]1c1ccccc1CN=[N+]=[N-]` showed a composite z-score of 1.06. Regarding `CO[C@H]1COC(=O)[C@@H](C)COC(=O)[C@H](Cc2ccccc2)NC(=O)CC=C[C@H]1C`, the composite z-score stood at 0.722. On to `CC(=O)NCCCC[C@@H]1NC(=O)[C@H]2C[C@@H](C(=O)NCCCCCCN(C)C)[C@@H](c3cccc(OCCO)c3)N2C1=O`, for which the composite z-score turned out to be 1.02. Same read-out and setting: with `C=CCC(OC(C)=O)[C@@H]1[C@@H](N(Cc2ccc(-c3ccccc3)cc2)C(=O)c2ccc(-c3ccccc3)cc2)c2cc(OCCCO)ccc2N1C(=O)Cc1ccc(OC)cc1` (stereo not given in full) the figure was -0.0122. As to `COCCCNC(=O)[C@@H]1c2ccccc2C(=O)N(CC23CC4CC(CC(C4)C2)C3)[C@H]1c1ccc(CO)cc1`, the composite z-score stood at 0.588. As to `C=CCN1C(=O)[C@]2(O[C@H](CCn3cc(CCO)nn3)[C@@H]([Si](C)(C)c3ccc(OC)cc3)[C@@H]2C)c2cc(NC(=O)c3ccc(OC)cc3)ccc21`, the composite z-score is 0.527.

As for `C=C(CCCC)/C(=C/C[C@@H](OC(=O)c1ccncc1)c1ccc(CO)o1)c1cnc2ccccc2c1`, the composite z-score was found to be 1.02. On the same count and under the same terms, under `COC(=O)Cn1c(C(=O)N2CCCC2)cc2c1C[C@H]1CN(C(=O)c3ccccc3)[C@@](Cc3ccc(OC)cc3)(C(=O)OC)[C@@H]21` stands 1.13; under `C=C(CCCC)C(=O)CC[C@@H](OC(C)=O)c1ccccc1OCCO`, -0.524; under `CCOC(=O)C[C@H]1[C@H](OC(=O)c2cc3ccccc3oc2=O)[C@@H](NC(=O)C2CCCCC2)c2cc(OCCCO)ccc2N1C(=O)c1ccc2ccccc2n1`, 1.02. Same read-out and setting: under `COC(=O)C(CC#Cc1ccc2c(c1)[C@]1(C(=O)N2)[C@H](C(=O)N2CCCCCCC2)[C@H]2C(=O)O[C@H](c3ccccc3)[C@H](c3ccccc3)N2[C@@H]1c1ccc(O)cc1)C(=O)OC` stands -0.909.

`C=C[C@H](OC)[C@@H](OC(=O)Nc1ccc(SC)cc1)c1ccc(O)c(F)c1`: the composite z-score came to 0.134. On the same count and under the same terms, with `O=C1O[C@@H](c2ccccc2)[C@@H](c2ccccc2)N2[C@@H](c3ccc(OCCO)cc3)[C@]3(C(=O)Nc4ccc(C#CCCO)cc43)[C@@H](C(=O)N3CCN(c4ncccn4)CC3)[C@H]12` the figure was 1.14.

The compound `C=CCC(OC(C)=O)[C@@H]1[C@@H](N(Cc2cccc3ccccc23)C(=O)Cc2ccc(F)cc2)c2cc(OCCCO)ccc2N1C(=O)Cc1ccc2ccccc2c1` (stereo not given in full) registered a composite z-score of -0.0809. As for `O=C1O[C@@H](c2ccccc2)[C@@H](c2ccccc2)N2[C@@H](c3ccc(O)cc3)[C@]3(C(=O)Nc4ccc(C#CC5(O)CCCCCC5)cc43)[C@@H](C(=O)Nc3nc4ccccc4s3)[C@H]12`, the composite z-score was determined as 1.07. Still for that read-out and setting: with `C#CCCCON=C1C[C@@H](O)[C@@H](O)[C@@H]2[C@@H]3C(=O)N(Cc4ccc5c(c4)OCO5)C(=O)[C@@H]3CC[C@@H]12` the figure was 0.0568; with `O=C1O[C@H](c2ccccc2)[C@H](c2ccccc2)N2[C@H]1[C@@H](C(=O)NC[C@H](O)c1ccccc1)[C@]1(C(=O)Nc3ccc(C#CC4(O)CCCCCC4)cc31)[C@H]2c1ccc(OCCO)cc1`, 0.868. Same read-out and setting: with `CCOC(=O)C1=C[C@@H](c2ccccc2)N(S(=O)(=O)c2ccc(C)cc2)[C@H]1c1ccc(F)cc1` the figure was 1.09; with `O=[N+]([O-])c1ccc(C[n+]2ccc3ccc(O)cc3c2)o1`, 0.791.

Test system in another assay: not listed separately
As to the kind of experiment: probe aEGFR binding to arrayed compounds – biochemical, biotinylated probe, 635/667 nm fluorescence, primary screen (AID 1097).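 Note: probe is a biotinylated anti-EGFR antibody binding compounds printed on slides; score combines fluorescence near 667 nm and signal to noise of each spot.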 The conditions noted are these: small-molecule microarray, higher = more signal.
As to `CCCNC(=O)[C@@]1(Sc2ccc(C)cc2)CC(=O)N(Cc2ccccc2Cl)[C@@H]1c1ccc(CO)cc1`, the composite z-score was -0.0082. `C[C@H]1COC(=O)[C@H](Cc2ccccc2)NC(=O)[C@@H](C)COC(=O)[C@H](Cc2ccccc2)NC1=O` came in with a composite z-score of -0.0781. Still for that read-out and setting: under `CC(C)N1CC=CC23O[C@@H]4/C=C\CCCOC(=O)C4[C@H]2C(=O)N(CCO)[C@@H]3C1=O` (stereo not given in full) stands -0.173.

Regarding `COC(=O)[C@@]1(Cc2ccc(OC)cc2)[C@H]2c3cc(C(=O)N(C)C)n(CCc4ccc(OC)c(Br)c4)c3C[C@H]2CN1C(=O)c1ccccc1`, the composite z-score worked out at 0.674. On the same count and under the same terms, with `COCCOC(=O)N1C(=O)[C@@]2(c3cc(C#CCCO)ccc31)[C@H](c1ccc(O)cc1)N1[C@H](c3ccccc3)[C@H](c3ccccc3)OC(=O)[C@H]1[C@@H]2C(=O)Nc1nc2ccccc2s1` the figure was 0.0082; with `C=CC[C@]1(C(=O)N2CCCCC2)N=C(c2ccc(OCCCO)cc2)O[C@H]1c1ccccc1N=[N+]=[N-]`, 0.561; with `CCCC=C(CCC)[C@@H](NS(=O)(=O)c1cccc(C(F)(F)F)c1)c1ccc(C(=O)OC)cc1`, 0.912.

With `COc1ccc([Si](C)(C)[C@@H]2[C@@H](CC(=O)N(CCO)Cc3ccccc3)O[C@]3(C(=O)N(Cc4cccc(N5CCC5=O)c4)c4ccccc43)[C@H]2C)cc1`, the composite z-score was -0.135. Compound `COc1cc([C@@H]2N[C@H](C(=O)O)Cc3c2[nH]c2ccccc32)cc(OC)c1OC` displayed a composite z-score of -0.0069. On the same count and under the same terms, under `COCC(=C=CC[C@H](O)c1ccc(OCCO)cc1)C[C@H](O)c1ccccn1` stands -0.235.

`COCCOC(=O)N1C(=O)[C@@]2(c3cc(C#CC4(O)CCCCCC4)ccc31)[C@H](C(=O)N1CCCCCCC1)[C@H]1C(=O)O[C@H](c3ccccc3)[C@H](c3ccccc3)N1[C@@H]2c1ccc(O)cc1` displayed a composite z-score of 0.67.

The compound `C=CCC(OC(C)=O)[C@@H]1[C@@H](N(Cc2cc3ccccc3o2)C(=O)c2ccc(C)cc2)c2cc(OCCCO)ccc2N1C(=O)c1ccc2ccccc2n1` (stereo not given in full) had a composite z-score of -0.129. Same read-out and setting: with `C=C(COC)C(=O)CC[C@H](OC(=O)c1ccccc1-c1ccccc1C(=O)O)c1cccc(OCCO)c1` the figure was 0.0004. The same measure, in the same setting: with `CC(C)[Si](OCC[C@H]1O[C@]2(C(=O)N(Cc3ccccc3)c3ccccc32)[C@@H](C)[C@@H]1[Si](C)(C)O)(C(C)C)C(C)C` the figure was -0.109; with `CO[C@H]1COC(=O)CC=C[C@H](C)[C@@H](OC)COC(=O)CC=C[C@@H]1C`, -0.0273.

As for `COCCOC(=O)N1C(=O)[C@@]2(c3cc(C#CC4=CCCCC4)ccc31)[C@H](C(=O)NC[C@H](O)c1ccccc1)[C@H]1C(=O)O[C@H](c3ccccc3)[C@H](c3ccccc3)N1[C@@H]2c1ccccc1OCCO`, the composite z-score is -0.0316. On the same count and under the same terms, under `COc1cc2c(cc1OC)CN(C(=O)[C@H]1[C@@H]3C(=O)O[C@@H](c4ccccc4)[C@@H](c4ccccc4)N3[C@@H](c3ccc(O)cc3)[C@]13C(=O)Nc1ccc(C#CC4(O)CCCCCC4)cc13)CC2` stands 0.221; under `CN(C)C(=O)[C@@]1(Cc2ccccc2N=[N+]=[N-])N=C(c2ccc(OCCCO)cc2)O[C@H]1c1ccccc1CN=[N+]=[N-]`, 0.355.

As for `CO[C@H]1COC(=O)[C@@H](C)COC(=O)[C@H](Cc2ccccc2)NC(=O)CC=C[C@H]1C`, the composite z-score was -0.188. For `CC(=O)NCCCC[C@@H]1NC(=O)[C@H]2C[C@@H](C(=O)NCCCCCCN(C)C)[C@@H](c3cccc(OCCO)c3)N2C1=O`, the composite z-score turned out to be 0.539. The same measure, in the same setting: with `C=CCC(OC(C)=O)[C@@H]1[C@@H](N(Cc2ccc(-c3ccccc3)cc2)C(=O)c2ccc(-c3ccccc3)cc2)c2cc(OCCCO)ccc2N1C(=O)Cc1ccc(OC)cc1` (stereo not given in full) the figure was -0.0994. For `COCCCNC(=O)[C@@H]1c2ccccc2C(=O)N(CC23CC4CC(CC(C4)C2)C3)[C@H]1c1ccc(CO)cc1`, the composite z-score came to 0.135.

With `C=CCN1C(=O)[C@]2(O[C@H](CCn3cc(CCO)nn3)[C@@H]([Si](C)(C)c3ccc(OC)cc3)[C@@H]2C)c2cc(NC(=O)c3ccc(OC)cc3)ccc21`, the composite z-score was -0.109. `C=C(CCCC)/C(=C/C[C@@H](OC(=O)c1ccncc1)c1ccc(CO)o1)c1cnc2ccccc2c1` registered a composite z-score of 0.0071. The same measure, in the same setting: with `COC(=O)Cn1c(C(=O)N2CCCC2)cc2c1C[C@H]1CN(C(=O)c3ccccc3)[C@@](Cc3ccc(OC)cc3)(C(=O)OC)[C@@H]21` the figure was 0.434; with `C=C(CCCC)C(=O)CC[C@@H](OC(C)=O)c1ccccc1OCCO`, -0.232. `CCOC(=O)C[C@H]1[C@H](OC(=O)c2cc3ccccc3oc2=O)[C@@H](NC(=O)C2CCCCC2)c2cc(OCCCO)ccc2N1C(=O)c1ccc2ccccc2n1` came in with a composite z-score of -0.154. For `COC(=O)C(CC#Cc1ccc2c(c1)[C@]1(C(=O)N2)[C@H](C(=O)N2CCCCCCC2)[C@H]2C(=O)O[C@H](c3ccccc3)[C@H](c3ccccc3)N2[C@@H]1c1ccc(O)cc1)C(=O)OC`, the composite z-score was -0.221. Same read-out and setting: with `C=C[C@H](OC)[C@@H](OC(=O)Nc1ccc(SC)cc1)c1ccc(O)c(F)c1` the figure was -0.12; with `O=C1O[C@@H](c2ccccc2)[C@@H](c2ccccc2)N2[C@@H](c3ccc(OCCO)cc3)[C@]3(C(=O)Nc4ccc(C#CCCO)cc43)[C@@H](C(=O)N3CCN(c4ncccn4)CC3)[C@H]12`, -0.0828; with `C=CCC(OC(C)=O)[C@@H]1[C@@H](N(Cc2cccc3ccccc23)C(=O)Cc2ccc(F)cc2)c2cc(OCCCO)ccc2N1C(=O)Cc1ccc2ccccc2c1` (stereo not given in full), -0.121. `O=C1O[C@@H](c2ccccc2)[C@@H](c2ccccc2)N2[C@@H](c3ccc(O)cc3)[C@]3(C(=O)Nc4ccc(C#CC5(O)CCCCCC5)cc43)[C@@H](C(=O)Nc3nc4ccccc4s3)[C@H]12` gave a composite z-score of 0.267.

Regarding `C#CCCCON=C1C[C@@H](O)[C@@H](O)[C@@H]2[C@@H]3C(=O)N(Cc4ccc5c(c4)OCO5)C(=O)[C@@H]3CC[C@@H]12`, the composite z-score was -0.0389.

For the compound `O=C1O[C@H](c2ccccc2)[C@H](c2ccccc2)N2[C@H]1[C@@H](C(=O)NC[C@H](O)c1ccccc1)[C@]1(C(=O)Nc3ccc(C#CC4(O)CCCCCC4)cc31)[C@H]2c1ccc(OCCO)cc1`, the composite z-score is 0.0301. On the same count and under the same terms, under `CCOC(=O)C1=C[C@@H](c2ccccc2)N(S(=O)(=O)c2ccc(C)cc2)[C@H]1c1ccc(F)cc1` stands 0.0624. Turning to `O=[N+]([O-])c1ccc(C[n+]2ccc3ccc(O)cc3c2)o1`, the composite z-score was -0.0867.

Source of the values: PubChem BioAssay.
